Measurements as given in PubChem BioAssay (Tox21).
Inconclusive results are not listed. Activity calls are given as the source filed them. Unless noted, the call rests on the fitted dose curve; in most records, active means well fitted curve in the direction sought with a large enough effect in the repeat runs; inconclusive means weak or mixed curves; inactive means no such curve, though single readings can be large; an effect the other way counts as inactive or inconclusive.

Tests used:
[1] = qHTS assay to identify small molecule antagonists of the vitamin D receptor (VDR) signaling pathway - cell viability counter screen (AID 743225); further: on the % scale 0 is the no-effect control and ±100 the full control effect; nearly all actives have a fitted effect of over 50% in size
Outline: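 Cytotoxicity counter screen read by CellTiter-Glo luminescence (30 min, room temperature) in the same wells as the VDR-bla antagonist readout. HEK 293T VDR-UAS-bla cells had 16 h at 37C with compound and 3 nM (final) 1-alpha,25-dihydroxyvitamin D3, then 2 h with FRET substrate.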

[2] = qHTS assay to identify small molecule agonists of the NFkB signaling pathway - cell viability counter screen (AID 1159515; calls by dose curve; further: series mostly up to about 61 µM; on the % scale 0 is the no-effect control and ±100 the full control effect; nearly all actives have a fitted effect of over 55% in size)
Outline: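 NFkB-bla ME-180 cells, 2,000/well, were plated overnight at 37 C, 5% CO2, then exposed to compounds in DMSO for 5 hr. After the bla FRET read, CellTiter-Glo was added to the same wells; luminescence was read after 30 min at room temperature.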

[3] = qHTS assay to identify small molecule agonists of the endoplasmic reticulum stress response signaling pathway (AID 1159516; active means well fitted activation curve with a large enough effect in the signal ratio in the repeat runs, not every such curve was filed as active; the % refers to the signal ratio; further: on the % scale 0 is the no-effect control and ±100 the full control effect)
Outline: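 CellSensor ESRE-bla HeLa cells, carrying a beta-lactamase reporter driven by the ER stress response element, were plated overnight and exposed to compounds for 5 hr at 37 C. Reporter activity was read as FRET substrate fluorescence after 2 hr at room temperature.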

[4] = qHTS assay to identify small molecule agonists of the endoplasmic reticulum stress response signaling pathway - cell viability counter screen (AID 1159517; calls by dose curve; further: series mostly up to about 61 µM; on the % scale 0 is the no-effect control and ±100 the full control effect; nearly all actives have a fitted effect of over 50% in size)
Outline: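 ESRE-bla HeLa cells, 1,500 per well, seeded overnight then treated with compounds for 5 hr at 37 C. After the beta-lactamase read, viability in the same wells is measured by CellTiter-Glo luminescence after 30 min at room temperature.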

[5] = qHTS assay to identify small molecule antagonists of the retinoid-related orphan receptor gamma (ROR-gamma) signaling pathway - cell viability counter screen (AID 1159520); further: nearly all actives have a fitted effect of over 50% in size; further: potency means the concentration at half of the fitted maximal effect
Outline: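 Tet-on ROR gamma CHO cells were given compounds for 2 hr, then doxycycline hyclate at 1 uM final, and incubated 16 hr at 37 C. Viability was measured as ATP content by CellTiter-Glo luminescence.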

[6] = target: Nuclear receptor ROR-gamma (Homo sapiens) (UniProt P51449); assay: qHTS assay to identify small molecule antagonists of the retinoid-related orphan receptor gamma (ROR-gamma) signaling pathway (AID 1159521; further: nearly all actives have a fitted effect of over 50% in size; further: potency means the concentration at half of the fitted maximal effect)
Outline: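 Antagonist read-out: drop in luminescence (ONE-Glo) from an RORE-LUC reporter in CHO cells with doxycycline-inducible ROR-gamma; 2 hr compound pretreatment, 1 uM doxycycline, 16 hr incubation at 37 C.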

[7] = qHTS assay to identify small molecule agonists of the RXR signaling pathway - cell viability counter screen (AID 1159529)
Outline: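 CellTiter-Glo luminescence gave viability in the wells also read for beta-lactamase. Cells (RXR-alpha-UAS-bla HEK 293T, 2% charcoal-stripped FBS medium) had 5 hr plating, then 16 hr compound exposure at 37 C; tetraoctyl ammonium bromide served as positive control.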

[8] = qHTS assay to identify small molecule antagonists of the retinoid acid receptor (RAR) signaling pathway - cell viability counter screen (AID 1159551); further: nearly all actives have a fitted effect of over 35% in size; further: potency means the concentration at half of the fitted maximal effect
Outline: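 C3RL4 cells were seeded overnight at 37 C, then treated with compounds plus 1 uM (final) retinol for 6 h at 37 C. Viability was read as ATP by CellTiter-Glo luminescence after 30 min at room temperature.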

[9] = qHTS assay to identify small molecule antagonists of the retinoic acid receptor (RAR) signaling pathway (AID 1159552)
Outline: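 Luminescent RARE reporter read-out in C3RL4 cells: 6 hr co-treatment at 37 C of test compounds with retinol at 1 uM final. Cells plated overnight beforehand; luciferase reagent incubated 30 min at room temperature before reading.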

[10] = qHTS assay to identify small molecule antagonists of the estrogen related receptor (ERR) signaling pathway from Tox21 library - cell viability counter screen (AID 1224834); further: nearly all actives have a fitted effect of over 30% in size; further: potency means the concentration at half of the fitted maximal effect
Outline: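 ERR reporter cells were plated 6 h before compound addition, then exposed to test compounds in DMSO for 17.5 h at 37 C. Viability was read as CellTiter-Fluor fluorescence after a 30-minute incubation at 37 C.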

[11] = target: Retinoic acid receptor RXR-alpha (Homo sapiens) (UniProt P19793); assay: qHTS assay to identify small molecule agonists of the RXR signaling pathway (AID 1159527; calls by dose curve; further: on the % scale 0 is the no-effect control and ±100 the full control effect; nearly all actives have a fitted effect of over 35% in size)
Sequence of Retinoic acid receptor RXR-alpha (Homo sapiens) (P19793 whole entry, looked up): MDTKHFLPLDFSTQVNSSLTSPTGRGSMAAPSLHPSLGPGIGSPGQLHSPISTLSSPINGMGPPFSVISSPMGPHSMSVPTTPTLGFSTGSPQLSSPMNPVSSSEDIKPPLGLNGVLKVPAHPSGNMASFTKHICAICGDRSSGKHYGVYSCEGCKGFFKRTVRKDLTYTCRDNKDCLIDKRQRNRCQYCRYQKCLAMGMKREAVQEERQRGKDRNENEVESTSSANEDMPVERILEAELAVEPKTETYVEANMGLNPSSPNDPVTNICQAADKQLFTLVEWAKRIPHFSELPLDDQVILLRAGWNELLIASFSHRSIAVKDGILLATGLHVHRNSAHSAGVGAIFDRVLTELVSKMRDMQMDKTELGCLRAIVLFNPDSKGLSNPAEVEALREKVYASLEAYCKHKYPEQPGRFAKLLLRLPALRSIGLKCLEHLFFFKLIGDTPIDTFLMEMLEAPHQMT
Outline: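 Agonist-mode beta-lactamase reporter assay: HEK 293T RXR-alpha-UAS-bla cells treated 16 hr at 37 C with compounds, 9-cis retinoic acid as positive control. LiveBLAzer FRET substrate, 405 nm excitation, 460/530 nm emission.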

[12] = qHTS assay to identify small molecule agonists of the AP-1 signaling pathway (AID 1159526; calls by dose curve; further: on the % scale 0 is the no-effect control and ±100 the full control effect)
[13] = qHTS assay to identify small molecule agonists of the retinoic acid receptor (RAR) signaling pathway (AID 1159553); further: potency means the concentration at half of the fitted maximal effect
Outline: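 C3RL4 cells carrying a RARE luciferase reporter were plated overnight at 37 C, then exposed to compounds in DMSO for 6 hr at 37 C and 5% CO2. Luminescence was read 30 min after luciferase reagent addition at room temperature.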

[14] = qHTS assay to identify small molecule agonists of the AP-1 signaling pathway - cell viability counter screen (AID 1159525; calls by dose curve; further: nearly all actives have a fitted effect of over 55% in size)
Outline: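 AP-1-bla ME-180 cells in Opti-MEM with 0.5% dialyzed FBS, compound exposure 5 h at 37 C in 15-point titration. Viability read in the same wells as ATP content by CellTiter-Glo luminescence, normalised to tetra-n-octylammonium bromide and DMSO controls.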

[15] = qHTS assay to identify small molecule antagonists of the estrogen related receptor (ERR) signaling pathway - cell viability counter screen (AID 1224818);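 further: series mostly up to about 46 µM; viability measured after 17.5 h of compound exposure; on the % scale 0 is the no-effect control and ±100 the full control effect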
Outline: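 ERR reporter cells plated 6 h at 37 C/5% CO2, then compounds in DMSO pin-transferred and incubated 17.5 h at 37 C. Viability read as CellTiter-Fluor fluorescence after 30 min at 37 C.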

[16] = qHTS assay to identify small molecule antagonists of the estrogen related receptor signaling pathway with the pleiotropic PPARgamma coactivator (PGC) cell viability counter screen (AID 1224822; further: series mostly up to about 46 µM; on the % scale 0 is the no-effect control and ±100 the full control effect)
Outline: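 PGC/ERR cells were seeded at 2,000 cells/well, rested 6 h at 37 C/5% CO2, then given compounds in DMSO by pin tool and incubated 17.5 h at 37 C. Viability came from CellTiter-Fluor fluorescence after 30 min.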

Cc1cccc(Nc2ccccc2)c1
inactive: Potency [1] | Potency [2] | Potency [3] | Potency [4] | Potency [5] | Potency [6] | Potency [7] | Potency [8] | Potency [9] | Potency [10]

CCC(C)(C)CC
inactive: Potency [1] | Potency [2] | Potency [3] | Potency [4] | Potency [5] | Potency [6] | Potency [11] | Potency [7] | Potency [8] | Potency [9] | Potency [10]

Nc1ccc(S(=O)(=O)Nc2ccccc2)cc1
inactive: Potency [1] | Potency [2] | Potency [3] | Potency [4] | Potency [5] | Potency [6] | Potency [12] | Potency [11] | Potency [7] | Potency [8] | Potency [9] | Potency [13] | Potency [10]

O=C(OCCc1ccccc1)c1ccccc1
active: Potency [13] 0.386 µM
inactive: Potency [1] | Potency [2] | Potency [3] | Potency [4] | Potency [5] | Potency [6] | Potency [7] | Potency [8] | Potency [9] | Potency [10]

CCC(CC)Nc1ccc(C)c(C)c1
inactive: Potency [1] | Potency [2] | Potency [3] | Potency [4] | Potency [5] | Potency [6] | Potency [14] | Potency [8] | Potency [10]

CCN(CC)c1ccc2c(-c3ccccc3C(=O)O)c3ccc(=[N+](CC)CC)cc-3oc2c1
active: Potency [5] 19.3 µM | Potency [8] 19.3 µM | Potency [10] 7.7 µM
inactive: Potency [1] | Potency [2] | Potency [3] | Potency [4] | Potency [6] | Potency [14]

CN(C)c1ccc(/C=C/c2ccc([N+](=O)[O-])cc2)cc1
inactive: viability change, negative = cytotoxic [1] 7.13% [at 6.95 µM] | activity, negative = cytotoxic [2] -0.218% [at 6.95 µM] | activation [3] -8.84% [at 6.95 µM] | activity change, negative = cytotoxicity [4] 15.7% [at 6.95 µM] | activity, negative = cytotoxicity [5] 1.18% [at 8.39 µM] | activity change, negative = inhibition [6] 127% [at 8.39 µM] | activation [12] -11.3% [at 6.97 µM] | activation [11] -7.68% [at 6.98 µM] | activity change, negative = cytotoxicity [7] -5.22% [at 6.97 µM] | activity change, negative = cytotoxicity [8] -0.286% [at 8.39 µM] | activity, negative = inhibition [9] 84.6% [at 8.39 µM] | viability change, negative = cytotoxic [10] 1.01% [at 8.39 µM]

CCCCC
inactive: Potency [2] | Potency [3] | Potency [4] | Potency [5] | Potency [6] | Potency [12] | Potency [11] | Potency [7] | Potency [8] | Potency [9] | Potency [13] | Potency [10]

c1ccc(CNCCNCc2ccccc2)cc1
inactive: Potency [1] | Potency [2] | Potency [3] | Potency [4] | Potency [5] | Potency [6] | Potency [12] | Potency [7] | Potency [9] | Potency [13] | Potency [10]

O=C(O)C1(C(=O)O)CCC1.[NH2-].[NH2-].[Pt+2]
inactive: Potency [1] | Potency [2] | Potency [3] | Potency [4] | Potency [5] | Potency [6] | Potency [12] | Potency [11] | Potency [7] | Potency [8] | Potency [13] | Potency [10]

C#CCN(C)CCCOc1ccc(Cl)cc1Cl
inactive: Potency [1] | Potency [2] | Potency [3] | Potency [4] | Potency [5] | Potency [6] | Potency [12] | Potency [11] | Potency [7] | Potency [8] | Potency [9] | outcome [15] | outcome [16] | Potency [10]

CCCCC/C=C\C/C=C\CCCCCCCC(=O)NC(C)c1ccccc1 (configuration not stated)
inactive: Potency [1] | Potency [2] | Potency [3] | Potency [4] | Potency [5] | Potency [6] | Potency [12] | Potency [7] | Potency [9] | Potency [13]

CCCCCCCC#N
inactive: Potency [1] | Potency [2] | Potency [3] | Potency [4] | Potency [5] | Potency [6] | Potency [14] | Potency [8] | Potency [10]

C[C@@H]1C[C@H]2O[C@@]3(O[C@@H]2C(C)(C)O)[C@H](O)[C@@]2(C)[C@@H]4CC[C@H]5C(C)(C)[C@@H](O[C@@H]6OC[C@@H](O)[C@H](O)[C@H]6O)CC[C@@]56C[C@@]46CC[C@]2(C)[C@@H]13
inactive: Potency [1] | Potency [2] | Potency [3] | Potency [4] | Potency [5] | Potency [6] | Potency [14] | Potency [8] | Potency [9] | Potency [10]

CCC(Cl)CCC(Cl)C(Cl)CC(Cl)C(Cl)C(Cl)CCl (configuration not stated)
inactive: Potency [1] | Potency [2] | Potency [3] | Potency [4] | Potency [5] | Potency [6] | Potency [11] | Potency [7] | Potency [8] | Potency [9] | Potency [10]

CN(C)c1ccc(C(c2ccccc2)c2ccc(N(C)C)cc2)cc1
inactive: Potency [1] | Potency [2] | Potency [3] | Potency [4] | Potency [5] | Potency [12]
active: Potency [6] 27.3 µM

CN1CCC(=C2c3ccccc3Sc3ccccc32)CC1
active: Potency [6] 29.8 µM
inactive: Potency [1] | Potency [2] | Potency [3] | Potency [4] | Potency [5] | Potency [14] | Potency [8] | Potency [13]

CN1CCN(C(c2ccccc2)c2ccccc2)CC1
inactive: Potency [1] | Potency [2] | Potency [3] | Potency [4] | Potency [5] | Potency [6] | Potency [11] | Potency [7] | Potency [8] | Potency [10]

CCCCC(CC)CN1C(=O)C2C3C=CC(C3)C2C1=O (configuration not stated)
inactive: Potency [2] | Potency [3] | Potency [4] | Potency [5] | Potency [6] | Potency [7] | Potency [8]

COc1ccc(C(=O)Nc2nc3ccccc3c(NCc3ccccc3)c2C#N)cc1
inactive: Potency [1] | Potency [2] | Potency [3] | Potency [4] | Potency [5] | Potency [6] | Potency [14] | Potency [8]

O=C1CCCCCCCCCCCC(=O)OCCO1
inactive: Potency [2] | Potency [3] | Potency [4] | Potency [5] | Potency [6] | Potency [14] | Potency [8] | Potency [10]

CCOC(=O)NCCOc1ccc(Oc2ccccc2)cc1
active: Potency [6] 43.3 µM
inactive: Potency [1] | Potency [2] | Potency [3] | Potency [4] | Potency [5] | Potency [14] | Potency [8] | Potency [9]
